Values joined by “and” are separate entries in the source; they are usually repeats but may differ in a detail not shown here. Identical values can stand only once. Records with an inconclusive call do not appear. Entries that show only a call come without a potency. Active and inactive are the calls of the source. The call rests on the fitted dose curve; in most records, active means well fitted cell-killing curve with a large enough effect in the repeat runs (not every such curve was filed as active); inconclusive means weak or mixed curves, or effect the other way; inactive means no such curve, though single readings can be large or run the other way.
Potency means the concentration at half of the fitted maximal effect.

This test can be described thus: qHTS assay to identify small molecule antagonists of the estrogen related receptor signaling pathway with the pleiotropic PPARgamma coactivator (PGC) from Tox21 10K library - cell viability counter screen (AID 1224840). Further: nearly all actives have a fitted effect of over 40% in size. The note with it: PGC/ERR reporter cells viability, CellTiter-Fluor, 17.5 h; series mostly up to 92.4 µM; viability change, negative = cytotoxic: at the top concentration. The source says:
National Center for Advancing Translational Sciences [NCATS]
NIH Chemical Genomics Center [NCGC]
U.S. Environmental Protection Agency [EPA]
National Institutes of Environmental Health Sciences [NIEHS]
National Toxicology Program [NTP]
U.S. Food and Drug Administration [FDA]
Estrogen related receptors (ERRs), the first orphan nuclear receptors discovered, play an important role in the control of cellular energy metabolism. ERRs are required for high-energy production in response to the environmental challenges. The pleiotropic PPARgamma coactivator (PGC) is a major partner of ERR and a key regulator in energy homeostasis. Together they have been implicated in the etiology of metabolic disorders such as Type 2 diabetes and metabolic syndrome. ERR-alpha was also identified as an adverse marker for breast cancer progression; ERR-alpha-positive tumors have a poor prognosis. To screen and to identify environmental compounds that perturb the ERR and PGC/ERR signaling pathways could provide valuable information for potential therapeutic or preventive measures in the treatment of metabolic disease. To differentiate true PGC/ERR antagonists or agonist from cytotoxic substances, the assay is multiplexed with cell viability assay.
Tox21 Assay Protocol Summary:
The PGC/ERR cells were dispensed at 2,000 cells/5 ul/well in 1536-well white plates using a Multidrop dispenser. After the assay plates were incubated at a 37 C/5% CO2 incubator for 6 hours, 23 nL of compounds dissolved in DMSO, positive and negative controls or DMSO only was transferred to the assay plate by a pin tool. The plates were incubated at 37 C for 17.5 hours. 1 ul/well of CellTiter-Fluor reagent was added into the assay plates using a Flying Reagent Dispenser. After 30-minute incubation at 37 C/5% CO2, the fluorescence intensity in the plates was measured using a ViewLux plate reader.
Background: In qHTS, concentration-response curves come from the screen itself.
Consider `C=CC(Cl)CCl` (stereo not given), for which the Potency entry was “inactive”. As for `Cc1cc(Cl)ccc1N=CN(C)C`, the Potency entry is “inactive”.

For the compound `CC(C)(c1ccc(OCC2CO2)cc1)c1ccc(OCC2CO2)cc1` (stereo not given), the “viability change, negative = cytotoxic” value is -12% (inactive). `CCCCCCCCCCCCCl`: the Potency entry is “inactive”. For `S=c1[nH]c2ccccc2[nH]1`, the Potency entry was “inactive”.

Regarding `O=P(OCCCl)(OCCCl)OCCCl`, the Potency entry is “inactive”. As for `O=C1CCCO1`, the Potency result is “inactive”. In the case of `COc1ccc(CO)cc1`, the Potency result is “inactive”. Turning to `CC[n+]1c(-c2ccccc2)c2cc(N)ccc2c2ccc(N)cc21`, the Potency was 24.2 µM (active). Still for that read-out and setting: the result for `Cn1c(-c2ccccc2)cc(-c2ccccc2)[n+]1C` reads “inactive”. On to `CCCCSP(=O)(SCCCC)SCCCC`, for which the Potency entry is “inactive”. For `CC(C)Nc1ccc(Nc2ccccc2)cc1`, the Potency was 43.1 µM (active).

For `CCC/C=N/O`, the Potency entry was “inactive”. Turning to `N#Cc1nn(-c2c(Cl)cc(C(F)(F)F)cc2Cl)c(N)c1S(=O)C(F)(F)F` (stereo not given), the “viability change, negative = cytotoxic” value was -14.7% [at 42.5 µM] (inactive).

As for `CCCCOCC1CO1` (stereo not given), the Potency entry is “inactive”. Take `N#Cc1c(Cl)c(Cl)c(Cl)c(C#N)c1Cl`: the Potency was 4.24 µM (active) and 6.11 µM (active). `CC(C)=CC1C(C(=O)OCc2cccc(Oc3ccccc3)c2)C1(C)C` (stereo not given): the Potency entry was “inactive”. Still for that read-out and setting: next, `O=[N+]([O-])c1ccc(Cl)c([N+](=O)[O-])c1`: 49.3 µM (active) and 27.3 µM (active). Turning to `Cc1ccc(N=CN(C)C=Nc2ccc(C)cc2C)c(C)c1`, the Potency entry is “inactive”.

As to `COP(=S)(OC)Oc1ccc(S(=O)(=O)N(C)C)cc1`, the Potency entry is “inactive”.

For `CC(C)Nc1nc(Cl)nc(NC(C)C)n1`, the Potency entry was “inactive”. In the case of `N#CCCCCC#N`, the Potency entry is “inactive”. For `NC(=O)CN1CCCC1=O`, the Potency result is “inactive”. Same read-out and setting: the result for `CNC(=O)CSP(=S)(OC)OC` reads “inactive”. Still for that read-out and setting: the result for `c1ccc2c(c1)Nc1ccccc1S2` reads “inactive”; that for `CSc1nc(NC(C)C)nc(NC(C)C)n1`, “inactive”; that for `O=NN(c1ccccc1)c1ccccc1`, “inactive”. With `CCOP(=S)(OCC)OP(=S)(OCC)OCC`, the Potency entry is “inactive”. Regarding `CC1=C(C(=O)Nc2ccccc2)SCCO1`, the Potency result was “inactive”. Still for that read-out and setting: next, `c1ccc(C2CO2)cc1` (stereo not given): “inactive”; `ClCc1ccccn1`: “inactive”; `CCNCC`: “inactive”. As for `CCC[CH2][Sn]([Cl])([Cl])[CH2]CCC`, the Potency is 492 nM (active) and 486 nM (active).

In the case of `ClC(Cl)=C(Cl)C(Cl)=C(Cl)Cl`, the Potency result is “inactive”. `CCNc1nc(Cl)nc(NC(C)(C)C#N)n1`: the Potency result was “inactive”. The same measure, in the same setting: next, `O=[N+]([O-])/N=C1\NCCN1Cc1ccc(Cl)nc1`: “inactive”. In the case of `CC(O)CN(CC(C)O)CC(C)O` (stereo not given), the Potency entry was “inactive”.

Turning to `COP(=S)(OC)Oc1ccc(Sc2ccc(OP(=S)(OC)OC)cc2)cc1`, the Potency result is “inactive”. On to `C[N+](C)(C)CC(=O)[O-]`, for which the Potency result was “inactive”.

With `CCOP(=S)(OCC)SCn1c(=O)oc2cc(Cl)ccc21`, the Potency entry is “inactive”.

(Values after PubChem BioAssay (Tox21).)
